Test results reported in paper PMC8384837, “Expanding the binding specificity for RNA recognition by a PUF domain”.

Experiments:
Test in all cases: yeast three-hybrid, YBZ-1, SC-Leu-His + 0.5 mM 3-AT, 4 days
Details in all cases: tags: N-Gal4 AD-HA kept; label: inside an RPR1-promoter hybrid RNA with tandem MS2 sites; ssRNA
PUM1 PUF domain R7-ENR = PUM1 PUF domain R7-ENR (Homo sapiens, UniProt Q14671 828-1176, S1079E;E1083R)
Procedure, shortened: (§1)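 Matching RNA elements and Pumilio-1 PUF domain libraries, randomized at the three base-contacting residues of every repeat, were co-expressed from a centromeric plasmid in strain YBZ-1 (LexA–MS2 coat fusion, HIS3 reporter). The repeat regions were PCR-amplified and Illumina-sequenced from cells grown four days on SC-Leu (input) or SC-Leu-His + 0.5 mM 3-AT (selection). The interaction score is the log change in variant frequency from input to selection. It is computed in log2, with a pseudocount of 1 for absent variants.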

PUM1 PUF domain R5-KYS = PUM1 PUF domain R5-KYS (Homo sapiens, UniProt Q14671 828-1176, C1007K;R1008Y;Q1011S)
Procedure, shortened: as §1

PUM1 PUF domain R5-RRD = PUM1 PUF domain R5-RRD (Homo sapiens, UniProt Q14671 828-1176, C1007R;Q1011D)
Procedure, shortened: as §1

PUM1 PUF domain R1-QTR = PUM1 PUF domain R1-QTR (Homo sapiens, UniProt Q14671 828-1176, S863Q;R864T;Q867R)
Procedure, shortened: as §1

PUM1 PUF domain R8-KYK = PUM1 PUF domain R8-KYK (Homo sapiens, UniProt Q14671 828-1176, N1122K;Q1126K)
Procedure, shortened: as §1

PUM1 PUF domain R8-GHR = PUM1 PUF domain R8-GHR (Homo sapiens, UniProt Q14671 828-1176, N1122G;Y1123H;Q1126R)
Procedure, shortened: as §1

PUM1 PUF domain R8-RYW = PUM1 PUF domain R8-RYW (Homo sapiens, UniProt Q14671 828-1176, N1122R;Q1126W)
Procedure, shortened: as §1

PUM1 PUF domain R4-WSG = PUM1 PUF domain R4-WSG (Homo sapiens, UniProt Q14671 828-1176, N971W;H972S;Q975G)
Procedure, shortened: as §1

PUM1 PUF domain R3-SNR = PUM1 PUF domain R3-SNR (Homo sapiens, UniProt Q14671 828-1176, C935S;R936N;Q939R)
Procedure, shortened: as §1

PUM1 PUF domain R5-MYC = PUM1 PUF domain R5-MYC (Homo sapiens, UniProt Q14671 828-1176, C1007M;R1008Y;Q1011C)
Procedure, shortened: as §1

PUM1 PUF domain R5-KYC = PUM1 PUF domain R5-KYC (Homo sapiens, UniProt Q14671 828-1176, C1007K;R1008Y;Q1011C)
Procedure, shortened: as §1

PUM1 PUF domain R5-RHN = PUM1 PUF domain R5-RHN (Homo sapiens, UniProt Q14671 828-1176, C1007R;R1008H;Q1011N)
Procedure, shortened: as §1

PUM1 PUF domain R5-PRS = PUM1 PUF domain R5-PRS (Homo sapiens, UniProt Q14671 828-1176, C1007P;Q1011S)
Procedure, shortened: as §1

PUM1 PUF domain R5-KWA = PUM1 PUF domain R5-KWA (Homo sapiens, UniProt Q14671 828-1176, C1007K;R1008W;Q1011A)
Procedure, shortened: as §1

PUM1 PUF domain R7-TIV = PUM1 PUF domain R7-TIV (Homo sapiens, UniProt Q14671 828-1176, S1079T;N1080I;E1083V)
Procedure, shortened: as §1

PUM1 PUF domain R3-RCS = PUM1 PUF domain R3-RCS (Homo sapiens, UniProt Q14671 828-1176, C935R;R936C;Q939S)
Procedure, shortened: as §1

PUM1 PUF domain R6-QRS = target: T1, PUM1 PUF domain R6-QRS (Homo sapiens, UniProt Q14671 828-1176, N1043Q;Y1044R;Q1047S)
T1 sequence: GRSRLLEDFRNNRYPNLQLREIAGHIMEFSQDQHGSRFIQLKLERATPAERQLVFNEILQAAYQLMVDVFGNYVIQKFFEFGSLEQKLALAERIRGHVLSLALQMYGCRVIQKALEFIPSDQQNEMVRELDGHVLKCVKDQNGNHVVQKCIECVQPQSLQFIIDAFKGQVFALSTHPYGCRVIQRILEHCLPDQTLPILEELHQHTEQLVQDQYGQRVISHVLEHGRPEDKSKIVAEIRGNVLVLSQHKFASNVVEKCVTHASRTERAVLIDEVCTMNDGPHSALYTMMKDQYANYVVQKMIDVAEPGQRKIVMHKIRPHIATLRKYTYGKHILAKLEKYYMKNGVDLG
Procedure, shortened: as §1

PUM1 PUF domain R3-IFT = PUM1 PUF domain R3-IFT (Homo sapiens, UniProt Q14671 828-1176, C935I;R936F;Q939T)
Procedure, shortened: as §1

PUM1 PUF domain R8-EWK = PUM1 PUF domain R8-EWK (Homo sapiens, UniProt Q14671 828-1176, N1122E;Y1123W;Q1126K)
Procedure, shortened: as §1

PUM1 PUF domain R1-KLC = PUM1 PUF domain R1-KLC (Homo sapiens, UniProt Q14671 828-1176, S863K;R864L;Q867C)
Procedure, shortened: as §1

For “GGCUAGAACUAGUGGAUCCCCCGGCGCCCGGCGGCUCGAGCCCGGGUAAGUCUAAAUAGUCUGCAUGCCGCCGGGCGCCAUGCCUGCAGGUCGACUCUAGAAAACAUG”, the binding signal (PUM1 PUF domain R7-ENR) was 3.14 log2 enrichment (interaction score).
With “GGCUAGAACUAGUGGAUCCCCCGGCGCCCGGCGGCUCGAGCCCGGGUAAGUGUCAAUAGUCUGCAUGCCGCCGGGCGCCAUGCCUGCAGGUCGACUCUAGAAAACAUG” the binding signal (PUM1 PUF domain R5-KYS) was 3.71 log2 enrichment (interaction score) and the binding signal (PUM1 PUF domain R5-RRD) was 5.76 log2 enrichment (interaction score).
For “GGCUAGAACUAGUGGAUCCCCCGGCGCCCGGCGGCUCGAGCCCGGGUAAGUGUAAAUCGUCUGCAUGCCGCCGGGCGCCAUGCCUGCAGGUCGACUCUAGAAAACAUG”, the binding signal (PUM1 PUF domain R1-QTR) was 2.41 log2 enrichment (interaction score).
In the case of “GGCUAGAACUAGUGGAUCCCCCGGCGCCCGGCGGCUCGAGCCCGGGUAAGCGUAAAUAGUCUGCAUGCCGCCGGGCGCCAUGCCUGCAGGUCGACUCUAGAAAACAUG”, the binding signal (PUM1 PUF domain R8-KYK) is reported as 3.86 log2 enrichment (interaction score), the binding signal (PUM1 PUF domain R8-GHR) is reported as 3.27 log2 enrichment (interaction score) and the binding signal (PUM1 PUF domain R8-RYW) is reported as 5.69 log2 enrichment (interaction score).
For “GGCUAGAACUAGUGGAUCCCCCGGCGCCCGGCGGCUCGAGCCCGGGUAAGUGUAUAUAGUCUGCAUGCCGCCGGGCGCCAUGCCUGCAGGUCGACUCUAGAAAACAUG”, the binding signal (PUM1 PUF domain R4-WSG) was 3.48 log2 enrichment (interaction score).
In the case of “GGCUAGAACUAGUGGAUCCCCCGGCGCCCGGCGGCUCGAGCCCGGGUAAGUGUAAUUAGUCUGCAUGCCGCCGGGCGCCAUGCCUGCAGGUCGACUCUAGAAAACAUG”, the binding signal (PUM1 PUF domain R3-SNR) is reported as 3.93 log2 enrichment (interaction score).
In the case of “GGCUAGAACUAGUGGAUCCCCCGGCGCCCGGCGGCUCGAGCCCGGGUAAGUGUUAAUAGUCUGCAUGCCGCCGGGCGCCAUGCCUGCAGGUCGACUCUAGAAAACAUG”, the binding signal (PUM1 PUF domain R5-RRD) is reported as 5.74 log2 enrichment (interaction score), the binding signal (PUM1 PUF domain R5-MYC) is reported as 2.86 log2 enrichment (interaction score) and the binding signal (PUM1 PUF domain R5-KYC) is reported as 5.51 log2 enrichment (interaction score).
In the case of “GGCUAGAACUAGUGGAUCCCCCGGCGCCCGGCGGCUCGAGCCCGGGUAAGUGUGAAUAGUCUGCAUGCCGCCGGGCGCCAUGCCUGCAGGUCGACUCUAGAAAACAUG”, the binding signal (PUM1 PUF domain R5-RHN) is reported as 4.79 log2 enrichment (interaction score), the binding signal (PUM1 PUF domain R5-PRS) is reported as 1.55 log2 enrichment (interaction score) and the binding signal (PUM1 PUF domain R5-KWA) is reported as 2.43 log2 enrichment (interaction score). For the same sequence, the binding signal (PUM1 PUF domain R5-MYC) was 4.74 log2 enrichment (interaction score).
In the case of “GGCUAGAACUAGUGGAUCCCCCGGCGCCCGGCGGCUCGAGCCCGGGUAAGUUUAAAUAGUCUGCAUGCCGCCGGGCGCCAUGCCUGCAGGUCGACUCUAGAAAACAUG”, the binding signal (PUM1 PUF domain R7-TIV) is reported as 2.5 log2 enrichment (interaction score).
In the case of “GGCUAGAACUAGUGGAUCCCCCGGCGCCCGGCGGCUCGAGCCCGGGUAAGUGUACAUAGUCUGCAUGCCGCCGGGCGCCAUGCCUGCAGGUCGACUCUAGAAAACAUG”, the binding signal (PUM1 PUF domain R4-WSG) is reported as 2.7 log2 enrichment (interaction score).
With “GGCUAGAACUAGUGGAUCCCCCGGCGCCCGGCGGCUCGAGCCCGGGUAAGUGUAAGUAGUCUGCAUGCCGCCGGGCGCCAUGCCUGCAGGUCGACUCUAGAAAACAUG” the binding signal (PUM1 PUF domain R3-RCS) was 4.81 log2 enrichment (interaction score) and the binding signal (PUM1 PUF domain R3-SNR) was 0.8 log2 enrichment (interaction score).
For “GGCUAGAACUAGUGGAUCCCCCGGCGCCCGGCGGCUCGAGCCCGGGUAAGUGUAAAUAGUCUGCAUGCCGCCGGGCGCCAUGCCUGCAGGUCGACUCUAGAAAACAUG”, the binding signal (PUM1 PUF domain R6-QRS) was 4.63 log2 enrichment (interaction score), the binding signal (PUM1 PUF domain R4-WSG) was 1.85 log2 enrichment (interaction score) and the binding signal (PUM1 PUF domain R3-IFT) was 4.66 log2 enrichment (interaction score). The binding signal (PUM1 PUF domain R5-KYS) was 2.35 log2 enrichment (interaction score), the binding signal (PUM1 PUF domain R8-EWK) was 3.5 log2 enrichment (interaction score) and the binding signal (PUM1 PUF domain R5-RRD) was 2.72 log2 enrichment (interaction score). The binding signal (PUM1 PUF domain R8-KYK) was 2.92 log2 enrichment (interaction score), the binding signal (PUM1 PUF domain R5-PRS) was 4.36 log2 enrichment (interaction score) and the binding signal (PUM1 PUF domain R8-GHR) was 1.48 log2 enrichment (interaction score). The binding signal (PUM1 PUF domain R8-RYW) was 4.31 log2 enrichment (interaction score) and the binding signal (PUM1 PUF domain R5-KYC) was 5.13 log2 enrichment (interaction score).
For “GGCUAGAACUAGUGGAUCCCCCGGCGCCCGGCGGCUCGAGCCCGGGUAAGUGUAAAUUGUCUGCAUGCCGCCGGGCGCCAUGCCUGCAGGUCGACUCUAGAAAACAUG”, the binding signal (PUM1 PUF domain R1-KLC) was 5.07 log2 enrichment (interaction score).
